Results as given in PubChem BioAssay (NCI).
This is part of a sample that, as a whole, favours compounds with a hit. Of some 83,000 tested, about 20% had one in any assay.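 For each line, cells grew in 96-well plates with the test compound present at a single concentration for 48 hours.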 Values without a mark were called inactive. Calls of active or inactive are those of the source. The calls were made as follows: active = growth percent below 10; inactive = the rest.

Tests used:
Test in all cases: NCI-60 one-dose screen, 48 h (100 = growth as untreated, 0 = no growth, -100 = all killed)
Details in all cases: 10 µM unless noted
[1] = system: DU-145 prostate
[2] = system: K-562 leukemia
[3] = system: MALME-3M melanoma
[4] = system: MDA-MB-231 breast
[5] = system: RXF 393 renal
[6] = system: SF-268 CNS
[7] = system: SF-295 CNS
[8] = system: SF-539 CNS
[9] = system: UACC-257 melanoma
[10] = system: M14 melanoma

Compound | growth [1] | growth [2] | growth [3] | growth [4] | growth [5] | growth [6] | growth [7] | growth [8] | growth [9] | growth [10]
C=C(C)[C@@H]1CC[C@]2(C(=O)N3CCNCC3)CC[C@]3(C)[C@H](CC[C@@H]4[C@@](C)(CCC(=O)N5CCNCC5)[C@H](C(=C)C)CC[C@]43C)[C@@H]12 | 79.1% | 3.02% (active) | 98.9% | 71.2% | 82.2% | 98.4% | 101% | 79.4% | 95.5% | 85.8%
C#CCOc1ccc2nc(CCl)c(Cl)c(Nc3cccc(C(F)(F)F)c3)c2c1 | 72% | 38.8% | 59.5% | 55% | 84.1% | 85.3% | 88% | 104% | 93.7% | 81.4%
Cc1cccc(N=Nc2cccc(C)c2)c1 | 112% | 138% | 100% | 86.4% | 115% | 110% | 97.9% | 110% | 113% | 108%
COc1ccccc1S(=O)(=O)Nc1ccc2c3c(cc(CCC(=O)NCCCCNc4cccc5c4C(=O)N(C4CCC(=O)NC4=O)C5=O)cc13)C(=O)N2C (stereo not given) | 75.9% | 17.4% | -29% (active) | -33.3% (active) | -14.4% (active) | 11.9% | 47.6% | 31.3% | 71.7% | 36%
Nc1ncnc2c1N=C(c1ccc(Cl)cc1)CC(c1cccc(Nc3ccnc4cc(Cl)ccc34)c1)N2 (stereo not given) | 83.2% | -0.992% (active) | 84.8% | 63.5% | 34.1% | 53.4% | 67% | 76% | 105% | 64.8%
c1ccc(Nc2nc3c(s2)CCc2c[nH]cc2-3)nc1 | 103% | 66.3% | 92.5% | 82.7% | 104% | 92.5% | 107% | 106% | 88.7% | 102%
Nc1ccc(Br)cc1C(F)(F)F | 116% | 97.1% | 114% | 103% | 116% | 108% | 119% | 97% | 104% | 106%
O=C(/C=C/C12c3ccccc3C(c3ccccc31)C1C(=O)NC(=O)C12)c1ccc(Cl)cc1Cl (stereo not given) | 23% | 7.41% (active) | 48.2% | 19.3% | -4.59% (active) | 33.3% | 40.8% | 39.4% | 41% | 24.4%
Nc1c(Br)cc2c(c1Br)Cc1cc([N+](=O)[O-])ccc1-2 | 124% | 69.5% | 67.3% | 90.6% | 115% | 103% | 117% | 99.4% | 93.5% | 111%
O=C1/C(=C/c2cccc(Br)c2)COc2ccc(O)cc21 | 69.7% | 2.93% (active) | 78.9% | 27.9% | 70.6% | 67.6% | 100% | 69.3% | 99.9% | 76.5%
COc1cc(Cc2cc(OC)c(O)c(OC)c2)cc(OC)c1O | 117% | 20.1% | 86% | 95.2% | 86.3% | 105% | 62.2% | 101% | 89.3% | 75.3%
COc1cc(/C=C/c2cc(/C=C/c3ccc(O)c(OC)c3)n(C(=O)Nc3ccc(Cl)cc3)n2)ccc1O | 11.7% | -7.3% (active) | 3.94% (active) | 14.3% | -53.6% (active) | 13.9% | -21.9% (active) | 0.163% (active) | 3.11% (active) | 4.04% (active)
COCCn1cc(-c2nc(-c3cc4cccnc4n3C)cs2)c2ccccc21 | 66.8% | 20% | 70.7% | 37.1% | 70.7% | 58.9% | 36.5% | 60.6% | 49% | 24.3%
C[C@@H]1NC(=O)[C@H](Cc2ccccc2)N(Cc2cccnc2)C1=O | 108% | 89% | 101% | 97.3% | 108% | 104% | 97% | 101% | 91.7% | 93.8%
COC1C(O)CC(OC2CC(OC3CC(O[C@@H]4C(=O)c5c(cc6cc(OC7CC(OC8CC(O)C(O)C(C)O8)C(O)C(C)O7)c(C)c(O)c6c5O)CC4[C@H](OC)[C@@H](O)C(C)=O)OC(C)C3O)OC(C)C2O)OC1C (stereo not given in full) | 15.8% | 9.22% (active) | -11.6% (active) | 36.2% | -57.5% (active) | 21.5% | 8.38% (active) | -6.81% (active) | -14.7% (active) | -21.2% (active)
CCCC(=O)NC(c1ccc2c(c1)OCO2)c1cc(Cl)c2cccnc2c1O (stereo not given) | 53.7% | 11.4% | 42.5% | 34.9% | 59.9% | 37.7% | 12.7% | 18.6% | 37.8% | 26.3%
COc1ccc(/C=C(\C(=O)NCc2cccnc2)S(=O)(=O)c2ccccc2)cc1OC | 5.77% (active) | 8.68% (active) | 48% | 22.8% | 15.5% | 29.1% | 57.8% | 15.3% | 44.7% | 28.8%
CC(C)(C)c1ccc(C(=O)N/N=C/c2ccc(O)cc2O)cc1 | 24.5% | 14.2% | 11.9% | 35.1% | -4% (active) | 19.9% | 16.6% | 11.2% | 3.68% (active) | -10.3% (active)
CCN(CC)CCCNc1cc(OC)c(OC)c2cccnc12 | 90.3% | 66.2% | 90.3% | 74.2% | 113% | 66.1% | 79.5% | 55.7% | 67% | 48%
Nc1c(C(=O)Nc2cccc3ncccc23)sc2nc3c(cc12)CN(Cc1ccccc1)CC3 | 93.9% | 34.8% | 76.2% | 75.3% | 80.8% | 84.6% | 67.5% | 88.7% | 69.2% | 90.1%
CCOC(=O)C(CCN(C)C)c1ccccc1 (stereo not given) | 105% | 107% | 96% | 99% | 90.4% | 90% | 101% | 96.2% | 94.2% | 106%
COc1ccc(C/C(C)=C(\c2ccc(Cl)cc2)c2ccc(OCCCN(C)C)cc2)cc1 | 102% | -7.99% (active) | 80% | 83.3% | 72.4% | 88.6% | 105% | 84.7% | 91.5% | 48.7%
N#Cc1c(-c2ccccc2)nc2c(c(-c3ccccc3)nn2-c2ccccc2)c1-c1ccc(N2CCCCC2)cc1 | 103% | 92.7% | 98.6% | 97.7% | 115% | 101% | 97.9% | 100% | 93.3% | 90.8%
COc1nc(/C=C\Nc2ccc3c(c2)OCCOCCOCCOCCO3)nc(OC)n1 | 97.2% | 101% | 85% | 91.2% | 100% | 92.8% | 91.2% | 96.9% | 105% | 96.4%
CCN(CC)CCN1C(=O)c2c(c3c4ccccc4[nH]c3c3ccc4ccccc4c23)C1=O | -92.3% (active) | -33% (active) | -85.7% (active) | -78.9% (active) | 47.1% | -45% (active) | 48.3% | -85.7% (active) | 105% | -85% (active)
NCCCNc1nc2ccccc2c2c(=O)c3cc(Cl)ccc3sc12 | -76.9% (active) | -70.1% (active) | -38.3% (active) | -82.9% (active) | 47.1% | 37.7% | 4.81% (active) | 55.7% | 74.9% | -48.2% (active)
O=c1oc2c(cc1-c1ccccc1)c(=O)[nH]c1ccccc12 | 105% | 89.2% | 95.7% | 96.8% | 102% | 100% | 94.6% | 106% | 100% | 99.7%
